# A selection: hits, their analogues and other compounds. The true share with any hit is near 7.4%.
# NPC1 prom act: activators of NPC1 promoter; Potency, µM (highest dose often 9.22 µM), hits mostly activators; Huh7 NPC1 promoter luciferase reporter, 24 h; 2.4% of 320,000 active; also: nearly all actives have a fitted effect of over 60% in size
#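 Cells: Huh7 expressing luciferase under the NPC1 promoter, 1500/well. Seeded 2 h, compound added, incubated 24 h at 37 °C. Luciferase reagent, 10 min ambient, then luminescence.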
# FLuc counter: inhibits or activates purified firefly luciferase, miR-21 counter-screen | P08659 | purified FLuc, Km substrates, luminescence inhibition | Potency, µM (top dose mostly 57.5 µM), actives largely listed as inhibitors | 6.9% of 360,000 active | AID 588342; also: nearly all actives have a fitted effect of over 55% in size
# Target sequence (P08659 whole entry, looked up): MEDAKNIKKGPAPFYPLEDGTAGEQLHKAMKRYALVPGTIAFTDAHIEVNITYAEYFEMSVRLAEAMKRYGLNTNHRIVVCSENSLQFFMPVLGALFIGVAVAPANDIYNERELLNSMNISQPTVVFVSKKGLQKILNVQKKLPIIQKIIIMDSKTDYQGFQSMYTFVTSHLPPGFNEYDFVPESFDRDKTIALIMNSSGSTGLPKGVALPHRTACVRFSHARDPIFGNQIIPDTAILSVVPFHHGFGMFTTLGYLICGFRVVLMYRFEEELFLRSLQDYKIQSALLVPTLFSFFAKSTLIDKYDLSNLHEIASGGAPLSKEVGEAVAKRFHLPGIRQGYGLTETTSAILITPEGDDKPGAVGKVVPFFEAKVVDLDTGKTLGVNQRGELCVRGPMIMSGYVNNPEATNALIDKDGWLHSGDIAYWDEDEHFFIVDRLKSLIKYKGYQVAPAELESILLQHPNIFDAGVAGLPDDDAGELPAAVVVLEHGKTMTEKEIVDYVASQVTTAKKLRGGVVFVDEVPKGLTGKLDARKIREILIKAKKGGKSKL
#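 Purified P. pyralis luciferase, 10 nM final, with Km-level 10 uM D-luciferin and 10 uM ATP in 50 mM Tris acetate pH 7.5, 10 mM Mg acetate, 0.01% Tween-20, 0.05% BSA; 6-point qHTS titration about 60 µM downward; luminescence read.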
# ELG1 genotoxic: inducers of genotoxicity in HEK293T ELG1-luciferase cells | Potency, µM (titrated, usually from 46 µM), usual class: activators | HEK293T ELG1-luciferase reporter, luminescence, 16 h | 1.3% of 330,000 active; also: nearly all actives have a fitted effect of over 60% in size
#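 Genotoxic stress is detected as increased luminescence from luciferase-tagged ELG1 in HEK293T cells, measured with ONE-Glo after a 16 hr treatment at 37 °C.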
# Rab9 promoter act: activates the Rab9 promoter. Huh7 Rab9 promoter-luciferase reporter, luminescence, 24 h. Potency, µM (series often up to 9.22 µM), hits mostly activators. 2.8% of 320,000 active. AID 485297; also: nearly all actives have a fitted effect of over 60% in size
#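 Steps: seed 1500 Huh7 Rab9-luc cells per well, rest 2 h at 37 °C; add compound in DMSO; incubate 24 h; add luciferase reagent, 10 min ambient; read luminescence.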
# SMN2 splice enh: enhancers of SMN2 splice variant expression; AID 1458; Potency, µM (doses to about 46.1 µM), usual class: activators; HEK293 SMN2-luciferase splicing reporter, luminescence, 30-36 h; 2.8% of 210,000 active; also: nearly all actives have a fitted effect of over 55% in size
#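 HEK293 cells carry an SMN2 […]–luciferase reporter in which exon 7 inclusion puts luciferase in frame. Cells were plated 10-12 h before compound addition, then incubated 30-36 h at 37C. ONE-Glo luminescence was read; sodium butyrate at 4.5 mM final served as control.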
# Numbers stand for hits; - = inactive; ? = inconclusive; . = no result given. Calls follow the shape of the dose curve; as a rule, active = well fitted curve in the direction sought with a large enough effect; inconclusive = small, poorly fitted or top-dose-only effect, or another doubt; inactive = no such curve, though single readings can be large; an effect the other way counts as inactive or inconclusive.
SMILES,NPC1 prom act,FLuc counter,ELG1 genotoxic,Rab9 promoter act,SMN2 splice enh
COc1cc(OC)cc(C(=O)Nc2nnc(NC(=S)Nc3ccccc3)s2)c1,-,-,-,-,-
CCN(Cc1ccccc1)C(=O)COc1ccccc1,-,-,-,-,.
Cc1ccc(Nc2nnc(SCC(=O)N(C)C3CCS(=O)(=O)C3)s2)cc1 (stereo unspecified),-,8.49µM,-,-,?
COc1ccc(/C=C/C(=O)c2cc(Cl)ccc2O)c(OC)c1,?,10.7µM,-,-,.
CCCCc1nn2c(=O)cc(CN(CC)c3ccccc3)nc2s1,.,-,.,.,.
CCCc1cc(=O)oc2c(C)c(OCC(=O)Nc3cccnc3)ccc12,-,-,-,-,.
CCOC(=O)/C=C/c1ccc2oc3ccccc3c(=O)c2c1,3.5µM,2.4µM,?,4µM,.
CC1CCCC(C)N1C(=O)COC(=O)c1cc(F)c(F)cc1Cl (stereo unspecified),.,.,-,.,.
CCOC(=O)c1c(C)[nH]c(C)c1S(=O)(=O)N1CCCC(C(=O)Nc2ccccc2OCC)C1 (stereo unspecified),.,-,.,.,.
CC1=NN(C(N)=S)C(=O)C1N=Nc1ccc([N+](=O)[O-])cc1 (stereo unspecified),?,3.4µM,?,?,.
COc1ccc(F)cc1S(=O)(=O)n1cc(C)nc1-c1ccccc1,-,-,-,-,3.55µM
CCc1nc2cccnc2n1-c1ccc(CC(=O)Nc2cccc(C)c2C)cc1,.,-,.,.,.
Cc1ccc(-n2ncc3c(NC4CCCCCC4)ncnc32)cc1Cl,.,2.7µM,.,.,.
CCS(=O)(=O)N1Cc2ccccc2CC1C(=O)Nc1nc2ccccc2s1 (stereo unspecified),-,5.36µM,2.31µM,-,-
Cc1cc(C(=O)COC(=O)c2ccc(O)cc2)c(C)n1CC(F)(F)F,2.8µM,.,?,3.2µM,.
O=C(N/N=C/c1ccc(OC(=O)c2ccco2)cc1)c1ccccn1,2.8µM,2.7µM,?,1.8µM,.
c1ccc(-c2nc(NCC3CCCO3)c3oc4ccccc4c3n2)cc1 (stereo unspecified),-,15µM,-,-,-
O=C(/C=C/c1cccs1)c1ccc(N2CCOCC2)cc1,3.5µM,0.24µM,?,2.2µM,-
O=C(NNC(=O)c1cc(-c2ccco2)nc2ccccc12)c1ccccc1,-,19µM,-,-,.
COc1cccc(/C=N/N=C(\N)c2nonc2N)c1O,?,?,18µM,2.5µM,?
Cc1cc(C)cc(OCC(=O)OC(C)C(=O)Nc2ccc(Cl)cn2)c1 (stereo unspecified),-,-,-,-,.
CCCOc1cccc(C(=O)N/N=C/c2ccoc2)c1,-,13µM,?,-,.
Cc1ccc2nc(-c3ccc(N4C(=N)SC5CS(=O)(=O)CC54)cc3)sc2c1 (stereo unspecified),?,8.49µM,?,2.82µM,.
CC(C)(C)c1ccc(C(=O)NC(=S)Nc2ccc(N3CCOCC3)cc2)cc1,-,-,-,-,2.82µM
CCc1ccc2[nH]c(C(=O)Nc3ccc(Br)c(C)n3)cc2c1,2.2µM,?,?,1.4µM,.
SMILES,NPC1 prom act,FLuc counter,ELG1 genotoxic,Rab9 promoter act,SMN2 splice enh
O=C(CSc1ncn[nH]1)Nc1ccccc1-c1ccccc1,-,-,-,-,-
COc1ccc(/C=C2\SC(N)=NC2=O)cc1,-,15µM,-,-,.
O=C(NNC(=O)c1ccc(Cl)nc1)c1ccncc1,-,.,-,-,.
O=C(OCC(=O)C12CC3CC(CC(C3)C1)C2)c1cccnc1Cl,-,16.9µM,-,-,-
CC(C)[C@H](NC(=O)[C@H](Cc1ccccc1)n1c(=O)[nH]c2ccccc2c1=O)C(=O)N1CCC[C@H]1C(=O)O,-,-,-,-,.
CCC(=O)Nc1ccc(NC(=O)Cc2ccccc2)cn1,-,-,-,-,-
Cc1c(C(=O)Nc2nnc(C3CC3)s2)oc2c(Cl)cccc12,-,-,?,-,.
Cc1cc(C(=O)Nc2sc3c(c2C#N)CCC3)no1,-,5.4µM,6.5µM,-,?
O=C(O)Cn1cnc2c(oc3ccccc32)c1=O,-,-,-,-,.
CCCOc1ccc(C(=O)Nc2ccc(S(=O)(=O)Nc3cc(C)nc(C)n3)cc2)cc1,-,15µM,-,-,.
O=C(Nc1ccc(NC(=O)c2cc3ccccc3o2)cc1)c1ccco1,-,-,-,-,.
O=C(O)CCC(=O)Nc1cccc(-c2csc(-c3ccccc3)n2)c1,-,7.6µM,-,-,-
c1ccc(-c2nc(-c3ccco3)cs2)nc1,-,15µM,?,3.5µM,-
CCOC(=O)c1cc(-c2ccc(OC)cc2)nn1Cc1ccccc1,.,7.6µM,.,.,-

# Source: PubChem (National Center for Advancing Translational Sciences (NCATS))
